CYP2C19 act = human CYP2C19 activators, primary screen, biochemical, luminescence; Cytochrome P450 2C19 (Homo sapiens), P33261; recombinant CYP2C19, luciferin-H EGE luminescence; stronger effect = higher value; 0 = fully inhibited enzyme, 1 = untreated enzyme; activation factor at 5 µM; 96,000 tested, under 10 active; AID 1025, 2008;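 active = activation factor of at least 2 at 5 µM in the primary screen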;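 also: 0 = wells with 2.5 mM tranylcypromine and 1 = vehicle-only wells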
CYP2C9 inh = blockers of cytochrome P450 2C9 activity – biochemical, luminescence, ADME assay, primary screen; CYP2C9 Supersomes, luciferin-H conversion; inhibition, % at 5 µM; actives 20% (n = 96,000); AID 777, 2007;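 active = blocking of liver enzyme CYP2C9 beyond about 50% at 5 µM, limit read from the data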
Target sequence (P11712 whole entry, looked up): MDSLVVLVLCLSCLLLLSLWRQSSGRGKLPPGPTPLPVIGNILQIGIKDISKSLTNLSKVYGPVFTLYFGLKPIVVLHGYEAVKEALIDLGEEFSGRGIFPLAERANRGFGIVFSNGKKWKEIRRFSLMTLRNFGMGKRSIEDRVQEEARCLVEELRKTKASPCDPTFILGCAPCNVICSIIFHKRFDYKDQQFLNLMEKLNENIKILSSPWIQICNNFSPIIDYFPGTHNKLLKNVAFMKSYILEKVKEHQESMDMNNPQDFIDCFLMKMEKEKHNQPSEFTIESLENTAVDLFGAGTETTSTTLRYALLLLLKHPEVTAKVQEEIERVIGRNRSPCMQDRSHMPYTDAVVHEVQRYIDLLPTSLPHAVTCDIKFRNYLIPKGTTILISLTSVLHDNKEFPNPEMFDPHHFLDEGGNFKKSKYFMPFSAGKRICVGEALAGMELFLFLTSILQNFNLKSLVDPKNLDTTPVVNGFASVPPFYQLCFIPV
PostGolgi yeast = phenotypic screen on post-Golgi transport, primary screen; post-Golgi transport phenotypic cell assay; inhibition, % at 10 µM; actives 0.9% (n = 98,000); AID 739, 2007;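 also: yeast cells grown in 1536-well plates; yeast grown about 18 h at 30C before absorbance read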
CYP2C19 inh = blockers of cytochrome P450 2C19 activity – biochemical, luminescence, ADME assay, primary screen | P33261 | CYP2C19 Supersomes, luciferin-H EGE luminescence, 30 min | inhibition, % at 5 µM | actives 21% (n = 96,000);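 active = CYP2C19 inhibition above a set limit at 5 µM in the primary screen, cut at about 50% in these data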;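 also: plate controls were negative control wells for no effect and 2.5 mM tranylcypromine positive control for full effect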
CYP2C9 activ = human CYP2C9 activators, primary screen, biochemical, luminescence | actives 1.4% (n = 96,000) | activation factor at 5 µM | recombinant CYP2C9, luciferin-H conversion; stronger effect = higher value; factor 1 = untreated enzyme, 0 = blocked;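 active = activation factor of 2 or more for CYP2C9 at a 5 µM dose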;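 also: 0 = sulfaphenazole-blocked wells and 1 = vehicle-only wells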
PostGolgi ctrl = growth inhibition of yeast control strain, primary screen, counter-screen for post-Golgi transport modulator project; efflux-deficient yeast background strain, growth absorbance A615, 16 h; actives 5% (n = 98,000); inhibition, % at 10 µM; AID 738, 2007
The depositor's hits bear a star; nt = no result shown. In the library only some 32% were active in any assay of this set; here they are far more common. Rule as the data show it, unless noted: active = inhibition above about 30%; inactive = the rest.

SMILES	CYP2C19 act	CYP2C9 inh	PostGolgi yeast	CYP2C19 inh	CYP2C9 activ	PostGolgi ctrl
O=C(NCC1CCS(=O)(=O)C1)NCC1CCS(=O)(=O)C1 (configuration not stated)	1	-14.0	-1.3	1.7	1.1	6.9
O=C1CC(N2CCC(O)(c3ccc(Cl)cc3)CC2)C(=O)N1Cc1ccc(N2CCCC2=O)cc1 (configuration not stated)	0.2	47.9	7.2	80.4*	0.5	2.4
CC(/C=N/NC(=O)c1cc(-c2ccncc2)nc2ccccc12)=C\c1ccco1	0	99.9*	-1.3	95.6*	0	12.5
CCC(=O)Nc1ccc2c(c1)C(=O)N(C)C2=O	1.1	5.7	-1.7	-12.1	0.9	3.2
CC1=C(C(=O)Nc2ccc(C)cc2)C(c2ccc(N(C)C)cc2)NC(=O)N1 (configuration not stated)	nt	nt	3.3	nt	nt	5.0
NC(=O)C1CCN(C(=O)CSc2nc3ccccc3[nH]2)CC1	1	7.2	1.9	3.6	0.9	7.8
Fc1ccc(-c2ccnc3nc(N4CCOCC4)nn23)cc1	0.8	-3.4	-9.6	18.4	1	4.7
Cc1cccc(CCNC(=O)CCc2nc(-c3ccccc3F)no2)c1	0.1	82.2*	1.8	91.5*	0.2	1.4
COCCCn1c(SCc2cc(=O)[nH]c3ccccc23)nnc1-c1ccco1	1	-10.6	3.1	-0.1	1.1	-6.3
Oc1c(-c2cc(-c3ccco3)[nH]n2)ccc2ccccc12	0.6	73.5*	2.1	35.1	0.3	8.6
Cc1ccccc1NC(=O)/C=C/c1cccc(C(F)(F)F)c1	0.9	-121.8	7.2	5.0	2.2*	1.1
CCCCC(=O)NN(C)c1nc(-c2ccccc2)nnc1C(F)(F)F	0.2	47.1	-3.6	77.5*	0.5	6.5
CCC(OC(=O)c1cc2sccc2n1C)C(=O)NCC1CCCO1 (configuration not stated)	0.8	11.0	0.8	24.6	0.9	17.9
Cc1nc2ccccc2n1CCc1nc2c3ccccc3nc(SCC#N)n2n1	0.8	0.6	-20.7	17.2	1	26.5
CC1Oc2ccccc2N(CC(=O)NCC2CCCO2)C1=O (configuration not stated)	1	-10.7	6.7	4.7	1.1	10.1
CC1CC(C)CN(CCC(=O)Nc2cccc(Cl)c2)C1 (configuration not stated)	0.3	17.5	13.5	69.2*	0.8	-3.6
CC(C)Oc1ccc(-c2cc(=O)[nH]c(=O)[nH]2)cc1	1.2	-27.4	11.1	-16.5	1.3	11.3
COCCCn1c2nc3ccccc3nc2c2c(=O)n(-c3ccccc3OC)cnc21	0.5	49.1	34.5*	53.7*	0.5	3.6
CCCC(C(=O)O)N1C(=O)/C(=C2\C(=O)N(C)c3ccccc32)SC1=S (configuration not stated)	0.9	68.2*	nt	5.8	0.3	nt
Cc1ccc(N2C(=S)N=C(Nc3ccccc3C)C23CCOC(C)(C)C3)cc1 (configuration not stated)	0.7	51.1*	1.4	33.2	0.5	19.8
Cc1ccc(NC(=O)c2noc3c2CCc2ccccc2-3)cc1	1.1	-33.5	7.1	-7.3	1.3	4.4
Cn1c(CN2CCCCC2)c(C#N)c2ccccc21	0	13.2	5.0	97.8*	0.9	7.3
O=C(NCC1CCCO1)C1C2C=CC3(CN(Cc4cccs4)C(=O)C13)O2 (configuration not stated)	1	17.3	4.0	3.4	0.8	0.8
COc1ccc(OC)c(CNC(=O)Cc2c(C(=O)O)[nH]c3ccccc23)c1	1	17.9	0.0	-4.0	0.8	-3.0
CC(C)(C)c1ccc(S(=O)(=O)N2CCCCC2C(=O)NCc2ccccn2)cc1 (configuration not stated)	0.4	-22.0	5.7	63.1*	1.2	17.5
O=C(CSc1nnc(SCc2ccc(Cl)cc2)s1)N1CCN(C(=O)c2ccco2)CC1	0.9	55.1*	19.5	5.5	0.4	2.7
CCC(=O)Nc1nc2c(OC)ccc(OC)c2s1	1.1	2.2	-5.1	-6.8	1	4.2

Compound activity as filed in PubChem BioAssay.
